Assay outcomes deposited in PubChem BioAssay by several laboratories.
The list is not random: actives were taken first. Their share in the collection is about 2.4%.
Hck-Nef inh = blocks Nef-activated human Hck kinase; Recombinant Hck-YEEI plus Nef, Z-Lyte FRET kinase assay; P08631; inhibition, % at 20 µM; 220,000 tested, 0.68% active;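 active means Hck-Nef kinase inhibition above about 50%, limit read from the data; inactive means inhibition below that limit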
Arbovirus inh = arbovirus infection inhibition. 200,000 tested, 0.37% active. arbovirus infection cell-based antiviral screen. inhibition, % at 10 µM. AID 1251; in the data active means inhibition above about 30%
EP2 modulator = modulates human prostaglandin E2 receptor EP2 signaling | AID 940 | EP2-expressing cells, cAMP HTRF FRET, PGE2 co-stimulation | 260,000 tested, 0.83% active | induction, % at 25 µM;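 active means compounds whose cAMP rise, as percent of the full-agonist control response, exceeds 60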;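 further: rat C6 glioma line stably carrying human EP2 under a CMV promoter; the protocol text gives 20 µM as final concentration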
Target sequence (P43116 whole entry, looked up): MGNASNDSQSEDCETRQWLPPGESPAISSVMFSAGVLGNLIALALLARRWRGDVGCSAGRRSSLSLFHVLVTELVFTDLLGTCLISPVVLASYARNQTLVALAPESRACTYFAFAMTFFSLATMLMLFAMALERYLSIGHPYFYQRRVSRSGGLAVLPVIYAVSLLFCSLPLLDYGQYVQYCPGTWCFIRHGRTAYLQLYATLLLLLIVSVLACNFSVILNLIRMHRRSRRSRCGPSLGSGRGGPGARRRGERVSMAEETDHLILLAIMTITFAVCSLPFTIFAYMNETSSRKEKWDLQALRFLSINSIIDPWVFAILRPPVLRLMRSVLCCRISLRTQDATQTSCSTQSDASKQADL
EP2 antag = inhibitors of human EP2 prostaglandin E2 receptor; P43116; C6 glioma cells expressing human EP2, cAMP TR-FRET; cells stimulated with saturating PGE2; inhibition, % at 25 µM; 260,000 tested, 0.52% active;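 active means percent inhibition above 40 after rounding to a whole number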;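 further: rat C6 glioma host cells with rolipram phosphodiesterase inhibitor present; the protocol text gives 20 µM as final concentration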
p97 inhibitor = human p97 ATPase inhibition; 220,000 tested, 0.42% active; inhibition, % at 8 µM; recombinant p97 ATPase, Kinase-Glo ATP luminescence, 3 h; P55072; in the data active means inhibition above about 15%
A number is an active result; 0 = inactive; - = no result given; ! = repeats disagree.

SMILES	Hck-Nef inh	Arbovirus inh	EP2 modulator	EP2 antag	p97 inhibitor
COc1ccccc1N1C(=O)C=C(Sc2nc(C)cc(C)n2)C1=O	0	-	0	42	0
COc1ccc(Cl)cc1N(CC(=O)NC(C)(C)C)C(=O)CNC(=O)c1cccs1	-	-	0	0	-
COc1ccc(/C=C2\CCn3c2nc2cc(C(=O)O)ccc2c3=O)cc1OC	0	-	0	0	0
COc1cccc(CNCCNC(=O)c2cccs2)c1	-	-	0	0	-
COc1ccc(NC(=O)c2ccc(N(C)S(C)(=O)=O)cc2)cc1OC	0	0	0	0	0
CC(C)(C)NC(=O)c1cccc2c1OC(C)(C)C2	0	0	0	0	0
O=C(COc1cccc2ccccc12)Nc1ccc(NC(=O)c2ccco2)cc1	-	-	0	0	-
CCNc1nc(NC(C)C)nc(SCCOC(=O)c2ccccc2)n1	0	0	61	0	0
N#CCCN(Cc1cccnc1)C(=S)Nc1ccc(OC(F)F)cc1	0	31	0	0	0
COc1ccc2[nH]c3c(c2c1)CCn1c-3nc2sc3c(c2c1=O)CCCC3=O	-	-	0	0	-
Cc1cc(C(=O)CSc2nnc(-c3ccco3)o2)c(C)n1Cc1ccco1	0	31	0	-	0
CCc1nn2cc(C(=O)c3ccccc3O)cnc2c1-c1ccc(F)cc1	0	41	0	0	0
CC1CCN(S(=O)(=O)c2cccc(C(=O)Oc3ccc([N+](=O)[O-])cc3)c2)CC1	0	0	0	40	0
COc1ccccc1N=Cc1c(C)c(C#N)c2[nH]c3ccccc3n2c1=O	53.4	0	0	0	0
C=CCn1cc(-c2ccc(Cl)cc2)cc(C#N)c1=O	0	0	0	0	0
O=C1C(Cl)=C(Sc2nnc3c4ccccc4c4ccccc4c3n2)C(=O)c2ccccc21	-	-	0	58.4	-
CSC(=[SH+])[N-]N=C(c1ccccn1)c1ccccn1.[Cu][Br]	-	-	0	108	-
Cc1nc(SCc2ccc(C(=O)O)cc2)nc2c1CCCC2	0	0	61!	0	0
O=C(Nc1cccc(F)c1)NC1CC2CCCC(C1)N2C1CC1 (stereo unspecified)	0	0	0	0	0
Cc1cc(C)n(CCC(=O)NCCc2nc(-c3cccnc3)n[nH]2)n1	-	-	0	0	-
CCCc1cc(NCCCCO)n2c(nc3ccccc32)c1C#N	97	0	0	0	0
Clc1cccc(N2CCN(Cc3nc(-c4ccccc4)no3)CC2)c1	0	33	0	0	0
Cc1nc(Nc2ccccc2)sc1-c1ccccc1	0	33	0	0	0
Cc1cccc2cc(C#N)c(N3CCC(C)CC3)nc12	-	-	77	0	-
COc1ccc(N(C(=O)c2ccco2)C(C(=O)NC2CCCC2)c2ccc(N(C)C)cc2)cc1 (stereo unspecified)	0	0	0	0	0
SMILES	Hck-Nef inh	Arbovirus inh	EP2 modulator	EP2 antag	p97 inhibitor
O=C(c1cccc(S(=O)(=O)Nc2cccc(C(F)(F)F)c2)c1)N1CCOCC1	0	-	0	0	0
Cc1ccc(N(C(=O)Cc2cccs2)C(C(=O)NC2CCCC2)c2cccs2)cc1 (stereo unspecified)	-	-	80	0	-
Oc1ccc(Nc2nc(-c3ccc(O)cc3)cs2)cc1	0	0	0	0	14.8
Cn1cccc1/C=C1\SC(=S)N(CC(=O)O)C1=O	0	0	0	0	0
CC(C)c1ccc(-c2csc(NC(=O)c3cccs3)c2C(=O)O)cc1	0	41	0	0	0
CCN(CC)c1ccc2ccc(=O)oc2c1	114	0	0	0	0
O=c1cc(CSc2nnnn2-c2ccccc2)nc(Nc2ccc(F)cc2)[nH]1	0	30.6	0	0	0
CCn1cncc1CN(Cc1ccccc1)C1CC(C)(C)NC(C)(C)C1	-	-	0	0	-
Cc1ccc(-c2nc3sc(C(N)=O)c(N)c3c3c2CCCC3)cc1	0	0	0	0	0
O=C(O)c1ccc(-c2nc3scc(-c4ccccc4)c3c(=O)[nH]2)cc1	0	-	0	40.7	0
S=c1nc[nH]c2c1[nH]c1ccc(Cl)cc12	0	-	61.4	0	0
CC(C(=O)O)N1C(=O)/C(=C/C=C/c2ccco2)SC1=S (stereo unspecified)	69	0	-	0	0
Cc1ccc(S(=O)(=O)N2CCN(Cc3cc(C(C)C)ccc3O)CC2)cc1	0	30.4	0	0	0
CC(C)OCCCn1c(=NC(=O)c2cccs2)c(C#N)cc2c(=O)n3ccccc3nc21	0	-	0	0	0
